Sm TGR inh: S. mansoni TGR enzyme inhibition | 3% of 360,000 active | Potency, µM (doses to about 114 µM), most hits filed as inhibitors | purified TGR, DTNB reduction, TNB absorbance 405 nm | Q962Y6; further: nearly all actives have a fitted effect of over 60% in size
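Kinetic colorimetric format: TGR-catalysed, NADPH-driven DTNB reduction monitored via TNB absorbance. Enzyme dispensed at 20 nM; compound exposure 15 min at room temperature before reaction start.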
FMDV inh: antivirals against foot and mouth disease virus; Potency, µM (top dose mostly 57.9 µM), most hits filed as inhibitors; FMDV antiviral cell-based qHTS; 1.2% of 410,000 active; calls by dose curve; tested in HEK293T cells; further: read-out not given here; nearly all actives have a fitted effect of over 45% in size
TbPYK inhibitor: blocks Trypanosoma brucei pyruvate kinase | Potency, µM (highest dose often 76.8 µM), usual class: inhibitors | TbPYK enzyme, Kinase-Glo Plus ATP luminescence, 45 min | Q57TT1 | 0.12% of 410,000 active; further: nearly all actives have a fitted effect of over 50% in size
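Screened from lowest to highest concentration, compounds were pinned into TbPYK/substrate mixtures, and ADP (130 uM final) was added. Plates sat at room temperature for 45 min prior to Kinase-Glo Plus detection by luminescence.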
RE007 growth inh: less growth of the S. pombe RE007 Vpr strain | S. pombe RE007 Vpr strain, BacTiter-Glo ATP luminescence, 24 h | Potency, µM (titrated, usually from 92.2 µM), usual class: inhibitors | 0.21% of 360,000 active | AID 651644; active means well fitted falling curve with a large enough effect; inconclusive means small, poorly fitted or top-dose-only effect; inactive means no such curve, though single readings can be large or run the other way; further: nearly all actives have a fitted effect of over 50% in size
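Fission yeast RE007 carrying one integrated HIV-1 vpr copy, seeded at OD 0.01 in PMG+AL medium with 23 nL pinned compound. Grown 24 h at 30 degrees; viability read by BacTiter-Glo luminescence after 5 min.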
A number is an active result; - = inactive; ? = inconclusive; . = no result given; [ ] = dose if it differs, or a comment. This is a sample that favours compounds with a hit; in the whole collection about 3.7% have one here. Unless noted, the call rests on the fitted dose curve; in most records, active means well fitted curve in the direction sought with a large enough effect; inconclusive means small, poorly fitted or top-dose-only effect, or another doubt; inactive means no such curve, though single readings can be large; an effect the other way counts as inactive or inconclusive.

SMILES	Sm TGR inh	FMDV inh	TbPYK inhibitor	RE007 growth inh
O=C1NC(=O)/C(=C/c2cccc(O)c2)N1	-	-	-	-
CN(C)c1ccc(CN(C(=O)/C=C/c2ccco2)C2CCS(=O)(=O)C2)cc1 (stereo not drawn)	25.1µM	-	-	-
COc1ccccc1NC(=O)c1c(NC(=O)c2ccco2)sc2c1CCC2	?	.	-	-
CC(C)CC(=O)Nc1nnc(S(=O)(=O)N(CC(C)C)c2ccccc2)s1	-	-	-	.
Cc1ccc(OCC(=O)c2cc(C)c(C)cc2C)c([N+](=O)[O-])n1	16µM	-	-	-
Cc1sc2nc(CN3CCOCC3)nc(Oc3ccc(NC(=O)c4ccco4)cc3)c2c1C	28.2µM	-	-	-
Cc1ccc(C)c(OC2=NS(=O)(=O)c3ccccc32)c1	-	35µM	-	-
O=C(CN1C(=O)C2CC=CCC2C1=O)Nc1ccc(Br)cc1 (stereo not drawn)	-	-	-	-
COc1cccc(CN(C)C(=O)c2cnn(-c3ncc4c(n3)-c3ccccc3CCC4)c2C)c1	.	-	.	.
CC12CCC(C(=O)N(CSC(=S)N/N=C\c3ccccc3)C1=O)C2(C)C (stereo not drawn)	4.5µM	-	?	-
N#C/C(=C/c1ccc(N2CCCCC2)o1)c1cccc(F)c1	2.5µM	-	-	-
Cc1nn2c(=O)cc(COC(=O)c3ccc(NC(=O)C4CCCCC4)cc3)nc2s1	-	11µM	-	.
Cc1ccc(OCC(=O)Nc2cccc(C(=O)OCc3cc(=O)n4cc(C)sc4n3)c2)cc1	-	-	-	.
O=C(NCC1Cc2cc(-c3cncnc3)cc(Cl)c2O1)c1cccc(Cn2cccn2)c1 (stereo not drawn)	.	-	.	.
Cc1nc2c(c(=O)c3ccccc3n2C)c(=O)n1C1CCCCCC1	-	-	-	-
Cc1ccc(-c2nc3s/c(=C\c4ccco4)c(=O)n3n2)cc1	?	.	-	-
O=C(C1=C[C@@H]2[C@H]3C(=O)N(c4ccccc4)C(=O)[C@H]3[C@@H](C(=O)c3ccc(Cl)cc3)N2C=C1)c1ccccc1	14.1µM	.	.	.
O=C(CCN1CCC(c2ccccc2)C1)c1ccc2c(c1)OCCO2 (stereo not drawn)	0.1µM	-	-	?
OC1(c2cccnc2)CCN(Cc2ccc3c(c2)CN(Cc2ccc(F)c(F)c2)CCO3)CC1	.	-	.	.
C/C=C\C=C/C(=O)Nc1cccc(C2=NOC3(C2)C[C@@H](C(N)=O)N(C(=O)CCCCC)C3)c1 (stereo partly drawn)	2.5µM	-	?	-
Clc1ccc(/C=C/c2nc3ccccc3[nH]2)c(Cl)c1	-	-	-	25µM
COc1cc(/C=C/CN2CCOc3ccc(C(O)c4cccnc4)cc3C2)ccc1O (stereo not drawn)	.	-	.	.
COc1ccccc1N1CCN(C(=O)Cn2ncc3c(=O)oc4ccccc4c32)CC1	-	-	-	.
Cc1ccc(F)cc1CNC(=O)c1cc(COc2ccc3ncccc3c2)on1	-	25µM	-	-
CSc1nn(CC(=O)Nc2cc(C)ccc2C)c(N)c1S(=O)(=O)c1ccccc1	-	?	-	.
SMILES	Sm TGR inh	FMDV inh	TbPYK inhibitor	RE007 growth inh
O=C(/C=C/c1ccco1)NCCCN1CCOCC1	11µM	-	-	-
COc1ccc(N2C(=O)CC(N3CCN(c4ccc(Cl)cc4)CC3)C2=O)cc1 (stereo not drawn)	45µM	-	-	-
CCCCCCNC(=O)O[C@H]1Cn2c(=O)ccc(=O)n2[C@@H]2CN(S(=O)(=O)c3ccc(C)cc3)C[C@]12O	.	18µM	-	-
CC(C)(CCl)C(=O)Nc1ccc(OC(F)(F)F)cc1	-	-	-	-
Cc1ccccc1OCC(=O)Nc1nc(-c2ccncc2)cs1	-	28µM	-	-
Cc1scc(-c2n[nH]c(=S)n2C(C)c2ccccc2)c1C (stereo not drawn)	-	-	2.2µM	.
Cn1c(N2CCOCC2)nc2c1c(=O)n(Cc1ccc(Cl)c(Cl)c1)c(=O)n2C	-	-	-	-
CCN(CC)CCCNC(=O)c1oc2c(c1C)-c1nn(Cc3ccc(Cl)cc3)cc1CC2	-	-	-	.
COCc1c(C(=O)NC2CCCC2)cnn1-c1nccc(-c2cccs2)n1	.	-	.	.
O=C(CC1SC2=NCCN2C1=O)Nc1ccccc1 (stereo not drawn)	-	-	-	-
O=C(N/N=C/c1cc(Br)c(O)c(Br)c1O)c1ccc2c(c1)OCCO2	?	-	-	-
O=c1c2cnn(-c3ccccc3)c2nc(-c2ccco2)n1-c1ccccc1	-	14µM	-	-
Cc1cccc(S(=O)(=O)N2CN(Cc3ccco3)c3nc4ccccc4nc32)c1	17.8µM	-	-	-
COc1cc(C(=O)CCN2CCC(c3ccccc3)C2)cc(OC)c1OC (stereo not drawn)	0.28µM	-	-	?
COc1ccc(C(=O)O/N=C(/C)c2cccs2)cc1	-	?	25µM	40µM
COCCn1c(C)cc(C(=O)COc2ccc(C)nc2[N+](=O)[O-])c1C	-	3.5µM	-	-
Cc1csc(NC(=O)C2CC(=O)N(Cc3ccco3)C2)n1 (stereo not drawn)	45µM	-	-	-
Cn1c(=O)cc(OCCCC(=O)NCc2ccco2)c2ccccc21	40µM	-	-	-
CC(=O)c1cccc(NC(=S)NC(=O)c2ccc(Cl)cc2)c1	-	-	-	-
CCCCNC(=O)NS(=O)(=O)c1ccc(N)cc1	.	.	-	.
CCNC(=S)Nc1ccc(Cc2ccncc2)cc1	-	-	-	-
Cn1c(OCc2ccco2)nc2c1c(=O)n(Cc1ccc(Cl)c(Cl)c1)c(=O)n2C	22µM	-	-	-
O=C(c1ccco1)N1CCN(c2ccc([N+](=O)[O-])cc2F)CC1	35.5µM	-	-	-
CC(=O)[C@@H]1[C@@H]2C(=O)N(C3CCCCC3)C(=O)[C@@H]2C2c3ccccc3C=CN21 (stereo partly drawn)	25.1µM	.	.	.
Cc1ccc(CNC(=O)CCCOc2cc(=O)n(C)c3ccccc23)o1	13µM	-	-	-
SMILES	Sm TGR inh	FMDV inh	TbPYK inhibitor	RE007 growth inh
COc1ccc(CNc2ncnc3c2[nH]c2ccccc23)cc1	-	?	?	-
Cc1sc2nc(CN3CCCC3)nc(Cl)c2c1C	7.1µM	-	-	-
O=C(CSc1nc2nc(-c3cccs3)cc(C(F)(F)F)c2c(=O)[nH]1)C(F)(F)F	3.5µM	-	-	-
Cc1ccc(C)c(N2CCN(C(=O)C3CCN(c4nnc(N5CCCC5=O)s4)CC3)CC2)c1	-	25µM	-	-
O=C(C[n+]1ccccc1)Nc1c(Cl)cc(Cl)cc1Cl	8.9µM	-	-	-
COc1cccc(Cn2c(=O)c(-c3cccs3)nc3cnc(N(C)C)nc32)c1	.	-	.	.
Cc1[nH]c2ccccc2c(=O)c1C(=O)/C=C/c1ccccc1	32µM	13µM	-	-
CCOC(=O)C1=C(C)OC(=Cc2ccccc2)C1=O	.	-	-	-
Fc1ccc(NC(=S)Nc2ccc(Cl)cc2Cl)cc1	25µM	-	-	-
CCOC(=O)c1c(C)n(C)c2ccc(O)c(CN3CCN(C)CC3)c12	35.5µM	.	-	-
CCOc1ccc(N2C(=O)CC(N3CCN(c4ccc(Cl)cc4)CC3)C2=O)cc1 (stereo not drawn)	3.2µM	-	-	-
CC1(C)CC(N2CCOCC2)=CC(=[N+]2CCOCC2)C1	45µM	-	-	-
COc1cccc(Cc2nc3cccnc3n2C2CCN(C(=O)c3n[nH]c4c3CCCC4)CC2)c1	.	-	.	.
O=C(NCCCN1CCOCC1)c1ccc(Cl)cc1	.	.	-	.
CN(Cc1ccccc1)C(=O)COC(=O)/C=C/c1ccco1	3.55µM	-	-	-
COc1ccccc1C1CN(Cc2cn(C)nc2C)Cc2ccccc2O1 (stereo not drawn)	.	-	.	.

Compound activity: PubChem, National Center for Advancing Translational Sciences (NCATS)
